Among the data in PubChem BioAssay (EPA / NIEHS) are outcome and AC50 values, retold here.

SMILES strings stand for the structures. A structure can be active in one record and inactive in another. Activity calls are given as the source filed them. How the source made its calls: active means hit-call score of the fitted dose curve at least 0.9, where 1 is the maximum; inactive means score below 0.9.

A short description of this experiment: APR_HepG2_MitoMembPot_72hr: Apredica 72-hour HepG2 Assay for Mitochondrial Membrane Potential (AID 2282917). Conditions: imaging, actives raise or lower the signal. As for the experimental part: APR_HepG2_72hr is a cell-based, multiplexed-readout assay that uses HepG2, a human liver cell line, with measurements taken at 72 hours after chemical dosing in a 384-well plate.APR_HepG2_MitoMembPot_72hr is one of 10 assay component(s) measured or calculated from the APR_HepG2_72hr assay. It is designed to make measurements of dye binding, a form of membrane potential reporter, as detected with fluorescence intensity signals by HCS Fluorescent Imaging technology.Data from the assay component APR_HepG2_MitoMembPot_72hr was analyzed into 1 assay endpoint. This assay endpoint, APR_HepG2_MitoMembPot_72hr, was analyzed with bidirectional fitting relative to DMSO as the negative control and baseline of activity. Using a type of membrane potential reporter, gain or loss-of-signal activity can be used to understand changes in the signaling. Furthermore, this assay endpoint can be referred to as a primary readout, because this assay has produced multiple assay endpoints where this one serves a signaling function. To generalize the intended target to other relatable targets, this assay endpoint is annotated to the cell morphology intended target family, where the subfamily is organelle conformation.
Cells were treated with dimethyl sulfoxide (DMSO) as a solvent control at a final concentration of 0.5% v/v or with compounds in DMSO with a resulting final DMSO concentration of 0.5% v/v. Compound treatment was done at concentrations of 0.39, 0.78, 1.56, 3.12, 6.24, 12.5, 25, 50, 100, and 200 uM in duplicate on each plate. Cells were treated with compounds for 1, 24, or 72 hr. Carbonyl […] m-chloro-phenylhydrazone (CCCP) and taxol were used as positive controls for mitochondrial function and cytoskeletal stability, respectively; DMSO served as the negative control for this experiment. Cells were fixed by the direct addition of 50 uL formaldehyde in Hank's Balanced Salt Solution (HBSS) to a final concentration of 3.7%. After incubation in the fixation medium for 30 min at room temperature (293-298 K), cells were rinsed twice with HBSS and treated with cell permeabilization buffer (16 uL of 0.5% Triton X-100) for 10 min at room temperature (293-298 K) before labeling. For mitochondrial membrane potential and mitochondrial measurements, pre-fixed cells were incubated with 50 uL of MitoTracker Red CMXRos (Invitrogen) at a concentration of 250 nM for 30 min before fixation. In the remaining cases, post-fixed cells were labeled by incubation with a multiplexed mixture of primary antibodies in HBSS for 60 min at room temperature (293-298 K) to detect immunoreactivity of c-Jun (1:500), phospho-histone H3 (1:100), phospho-histone H2A.x (1:200), p53 (1:400), alpha-tubulin (1:200) and Hoechst 33342 (2 ug/mL). Cells were labeled for multiplexed imaging on two separate plates: a) Hoechst 33342, MitoTracker Red, phospho-histone H3, and alpha-tubulin, and b) Hoechst 33342, phospho-histone H2A.x, and c-Jun. A final rinse with HBSS (50 uL) was performed before analysis. The primary and secondary antibodies for the proteins were phospho-histone H3 (rabbit anti-phospho-histone H3 and FITC-donkey anti-rabbit IgG), phospho-histone H2A.x (mouse anti-phospho-histone H2A.x and FITC-donkey anti-mouse IgG), c-Jun (rabbit anti-phospho-c-Jun and Cy3-donkey anti-rabbit IgG), p53 (sheep anti-p53 and Cy5-donkey anti-sheep IgG), alpha-tubulin (mouse anti-alpha-tubulin and Cy5-donkey anti-mouse IgG). These antibodies are available as the CellCiphr HepG2 assay kit (Millipore).Digital images of each well were captured using a Cellomics ArrayScan VTI (Thermo Scientific Cellomics) (0.8 NA objective, 0.63x optical coupler, and XF-93 filter set) at 20x magnification. The images were acquired using the autofocus feature of the ArrayScan instrument, which entails the following steps. First, the camera focuses on channel 1 (Hoechst 33342), where nuclei are identified. Second, a Z offset of 1 um is used for capturing mitochondria (MitoTracker Red). […]
With `CCC(=O)C(CC(C)N(C)C)(c1ccccc1)c1ccccc1` (centres undefined), the result was inactive. Turning to `CCC(C)(C)c1ccc(O)c(C(C)(C)CC)c1`, the call was inactive.

For orientation: AC50 means the midpoint of the concentration-response curve, whichever way the signal moves. `O=c1[nH]c(=O)[nH]c(=O)[nH]1`: the AC50 was 99.5 µM (active). Regarding `ClCC(Cl)CCl`, the outcome was inactive. The same measure, in the same setting: as for `O=C1C2(Cl)C3(Cl)C4(Cl)C(Cl)(Cl)C5(Cl)C3(Cl)C1(Cl)C5(Cl)C24Cl` (centres undefined), the entry is “inactive”.

`CN(C)N=O`: the result was inactive. Turning to `O=C(Nc1ccc2[nH]ccc2c1)c1cc2cc(F)ccc2n1Cc1cccc(F)c1`, the AC50 is 1.02 µM (active).

On to `C=C(C)C(=O)[O][Sn]([CH2]CCC)([CH2]CCC)[CH2]CCC`, for which the outcome was inactive. For the compound `CCCCCCCCc1ccc(O)cc1`, the AC50 is 34.6 µM (active). `Cn1sc(Cl)cc1=O`: the AC50 was 120 µM (active). As to `CC(C)(OO)c1ccccc1`, the call was inactive. For `CC(C)(C)c1cc(O)ccc1O`, the result was inactive. Take `CC(C)(c1ccccc1)c1ccc(O)c(C(C)(C)c2ccccc2)c1`: the call was inactive.

Consider `Cc1ccccc1N`, for which the compound was called inactive.

Regarding `NC(=O)O`, the result was inactive. In the case of `C[C@@H]1C[C@@H]([C@H](O)CC2CC(=O)NC(=O)C2)C(=O)[C@@H](C)C1`, the compound was called inactive. Same read-out and setting: the entry for `CC(C)(C)CC(C)(C)c1ccc(O)cc1` is “inactive”; for `Oc1cccc2cccnc12` it is “inactive”. For `CC12CC1(C)C(=O)N(c1cc(Cl)cc(Cl)c1)C2=O` (centres undefined), the call was inactive. Regarding `O=C(O)C(Cl)(Cl)Cl`, the outcome was inactive. In the case of `COc1cc(-c2ccc(N)c(OC)c2)ccc1N`, the compound was classed as inactive and the AC50 was 14.3 µM (active). Take `C[C@]12CCC(=O)C[C@@H]1CC[C@@H]1[C@@H]2CC[C@]2(C)[C@@H](O)CC[C@@H]12`: the compound was called inactive. For `ClC1(Cl)C2(Cl)C3(Cl)C4(Cl)C(Cl)(Cl)C5(Cl)C3(Cl)C1(Cl)C5(Cl)C24Cl` (centres undefined), the compound was called inactive.

On to `CC(=O)[O][Hg][c]1ccccc1`, for which the compound was classed as inactive.

For the compound `C=CC(=O)OCCCCCC(C)C`, the result was inactive.

On to `O=C(O)C(F)(F)C(F)(F)C(F)(F)C(F)(F)C(F)(F)C(F)(F)F`, for which the call was inactive. Take `CCN1CCC2(CC1)COc1cc3c(cc12)N(C(=O)c1ccc(-c2ccc(-c4nnc(C)o4)cc2C)cc1)CC3`: the AC50 was 75.1 µM (active). Consider `O=C(O)C(F)(F)C(F)(F)C(F)(F)C(F)(F)C(F)(F)C(F)(F)C(F)(F)C(F)(F)C(F)(F)C(F)(F)F`, for which the compound was called inactive.
